Bioassay records deposited in PubChem BioAssay by National Center for Advancing Translational Sciences (NCATS).
HCV inhibitor: inhibitors of hepatitis C virus infection | Huh7.5.1 HCVcc-Cre infection, luciferase reporter, 44 h | Potency, µM (series often up to 41.8 µM), without a hit: at the top dose activity change, negative = inhibition, usual class: inhibitors | hit rate 3.4% among 340,000; note: potency is the fitted concentration of half-maximal effect; % is set by controls: 0 for no effect and ±100 for the full control effect
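Seed cells (1,000/well) for 4 h; treat with compound and infect with HCVcc-Cre, moi about 0.5. Incubate 44 h, then detect luciferase activity.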
Shiga toxin inh: inhibitors of Shiga toxin in Vero cells; Vero cells, Shiga toxin protein synthesis inhibition reporter; inhibition, % at 38.7 µM; hit rate 9.2% among 290,000; AID 2315; in the data active = inhibition mostly above about 28%, no sharp cut-off; inactive = mostly below about 43%; note: 0% is about no effect
Pf growth 96h: P. falciparum growth inhibition at 96 hours | hit rate 6.9% among 320,000 | Potency, µM (top dose mostly 28.7 µM), without a hit: at the highest dose activity change, negative = inhibition, actives largely listed as inhibitors | P. falciparum luciferase reporter growth, 96 h; note: potency is the fitted concentration of half-maximal effect; % is set by controls: 0 for no effect and ±100 for the full control effect
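Cell-based qHTS: luciferase-tagged P. falciparum in erythrocytes (2% hematocrit, 0.05% parasitemia final) incubated with compounds for 96 hours, 37 C, 5% CO2; luciferase detection reagent then added and luminescence measured.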
Pf growth 48h: P. falciparum growth inhibition at 48 hours (one generation); P. falciparum luciferase growth in erythrocytes, 48 h; Potency, µM (doses to about 28.7 µM), for inactives: at the top dose activity change, negative = inhibition, actives largely listed as inhibitors; hit rate 5.9% among 310,000; note: potency is the fitted concentration of half-maximal effect; % is set by controls: 0 for no effect and ±100 for the full control effect
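Erythrocytes infected with P. falciparum carrying an integrated firefly luciferase reporter (2% hematocrit, 0.1% parasitemia final) were exposed to compounds in RPMI 1640 with 0.5% Albumax at 37 C, 5% CO2. Growth inhibition was scored as reduced luminescence.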
AMA1-RON2 inh: disrupts binding of P. falciparum AMA1 to RON2 | AlphaScreen AMA1-biotinylated RON2 peptide binding | Potency, µM (doses to about 58.2 µM), for inactives: top-dose activity change, negative = inhibition, most hits filed as inhibitors | hit rate 0.2% among 360,000 | AID 720542;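 note: potency is the fitted concentration of half-maximal effect; 0% = vehicle wells and -100% = peptide control; nearly all actives have a fitted effect of over 45% in size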
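AMA1 (3D7) with his tag at 25 nM final met compounds first, then biotinylated RON2 peptide at 25 nM; detection used donor plus acceptor beads, 10 µg/mL apiece, read by AlphaScreen after 30 min at room temperature.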
CHX counter: affects cycloheximide protein synthesis inhibition readout, counter-screen. AID 2314. hit rate 12% among 300,000. max response, %. cell reporter, cycloheximide protein synthesis inhibition counterscreen; in the data active = max response mostly above about 13%, no sharp cut-off; inactive = mostly below about 14%; note: read at 38.3 µM for the half of the compounds with a filed dose; 0% is about no effect
Starred values were filed as active, the others as inactive; i = inactive; ? = inconclusive; / = not tested or not shown; [ ] = another dose, or the depositor's remark. Sampled rows, rich in hits. Any-hit rate of the full collection: about 21%. Unless noted, calls come from the whole dose curve; as a rule, active = well fitted curve in the direction sought with a large enough effect; inconclusive = small, poorly fitted or top-dose-only effect, or another doubt; inactive = no such curve, though single readings can be large; an effect the other way counts as inactive or inconclusive.

SMILES	HCV inhibitor	Shiga toxin inh	Pf growth 96h	Pf growth 48h	AMA1-RON2 inh	CHX counter
COc1cc(C(=O)NC(=S)NNC(=O)c2cnccn2)cc(OC)c1OC	?	2.2	?	11.7µM*	-47.7%	-4.4
CC(=O)Nc1ccc(OC(=O)N2CCCC2)cc1	-2.7%	/	?	25.4%	-1.6%	1.8
CC1CC(C)CN(C(=O)COC(=O)c2ccc(Cl)nc2)C1 (stereo not drawn)	13.7%	/	15.1%	-11.8%	5.2%	/
CC(NCC1(N2CCOCC2)CCCCC1)C(=O)Nc1ccc(Cl)cc1Cl (stereo not drawn)	-11.9%	-4.0	9.28µM*	?	-4.9%	14.4
CC1C(=O)N2CCCc3cc(NC(=O)C(=O)NCCc4ccc(F)cc4)cc1c32 (stereo not drawn)	11.2µM*	/	?	?	8.0%	/
CC(C)Oc1ccc(Nc2ncnc3ccccc23)cc1	?	81.6	?	15.4%	5.0%	45.1*
CCOc1ccccc1NC(=O)Nc1ccc2c(c1)OCO2	?	37.6*	64.8%	22.6%	-6.8%	36.6*
Cc1cccc(NC(=O)c2ccccc2C(=O)Nc2cccc(C)c2)c1	15.2%	/	/	/	0.1%	/
O=C(NC1C2CC3CC(C2)CC1C3)C1CCCCC1 (stereo not drawn)	21.2%	-7.7	-17.7%	35.0%	23.5%	1.4
CCN(CC)S(=O)(=O)c1ccc(N2CCOCC2)c(NC(=O)Cc2cccc3ccccc23)c1	-0.8%	4.8	3.7µM*	13.1µM*	-8.5%	-2.0
Cn1nc(C(=O)NCCOc2ccccc2)c2ccccc2c1=O	4.2%	20.8	8.1%	-0.1%	-19.0%	11.6
COc1ccc(CCNC(=O)C2CCCN(c3nn4c(=O)cc(C)nc4s3)C2)cc1OC (stereo not drawn)	7.2%	6.5	?	?	14.7%	2.2
O=C(CCNS(=O)(=O)c1ccc2[nH]c(=O)oc2c1)NCc1ccc(F)cc1	20.8%	0.5	20.3%	14.6%	7.0%	-1.5
N#C/C(=C\c1ccccc1C(=O)O)c1nc2ccccc2[nH]1	-7.2%	49.0*	-1.2%	?	83.3%	16.9*
Cc1ccnc(NC(=O)c2c(-c3ccccc3Cl)noc2C)c1	-36.6%	64.2*	50.3%	44.2%	-0.5%	21.3*
Cc1cccc(C(=O)Nc2nnc(S(=O)(=O)N3CCOCC3)s2)c1	8.0%	22.8	4.6%	-13.4%	-7.0%	8.7
Cc1ccc(-c2nc3ccccc3s2)cc1NC(=S)NC(=O)c1cccc2ccccc12	17.2%	80.5*	?	157.8%	-0.7%	34.8*
CC(=O)C[C@H]1c2ccccc2S(=O)(=O)N1c1ccccc1	0.3%	/	/	/	-2.7%	/
O=C(N/N=C/c1sc(N2CCCCC2)nc1-c1cccs1)C1CC1	?	39.6	5.22µM*	10.4µM*	13.8%	13.5
CC(C)(C)c1ccc(/C=C(\C#N)C(=O)NC2CC2)cc1	?	/	/	/	-5.9%	/
NS(=O)(=O)c1ccc(NC(=O)/C=C/c2cccs2)cc1	13.0%	35.2	21.0%	5.8%	1.2%	11.4*
COCCNC(=O)c1ccc2c(c1)ncn2-c1ccc(F)c(F)c1	1.8%	24.6	-8.7%	81.3%	-0.6%	17.2*
Nc1ncnc2c1nc(Br)n2[C@@H]1O[C@H]2COP(=O)(O)O[C@@H]2[C@@H]1O	/	-5.6	/	/	/	-2.8
CCC(=O)Nc1c(C#N)c2nc3ccccc3nc2n1-c1ccc(C)cc1	14.0%	/	/	/	-14.9%	/
COc1ccc(-c2csc(Nc3cc(C)ccn3)n2)cc1OC	10µM*	63.2*	4.6%	16.6%	-11.9%	51.1*
SMILES	HCV inhibitor	Shiga toxin inh	Pf growth 96h	Pf growth 48h	AMA1-RON2 inh	CHX counter
CCOC(=O)c1cc(C#N)c(SCC(N)=O)[nH]c1=O	8.7%	-3.1	5.6%	6.0%	-6.8%	-2.7
O=C1C=C(c2cccc(Br)c2)C[C@@H](c2ccc3c(c2)OCO3)C1	-29.2%	/	?	4.65µM*	-24.1%	/
COc1ccccc1CNC(=O)c1cc2c(C)nn(Cc3ccc(F)cc3)c2s1	7.08µM*	-8.1	11.7µM*	?	-3.7%	1.0
Cc1cc2[nH]c(=O)c(=O)[nH]c2cc1S(=O)(=O)Nc1cccc(Cl)c1	13.0%	-1.4	16.9%	-11.3%	0.0%	15.4
O=C(Nc1ccc2ccccc2n1)c1ccccc1	-3.4%	66.4*	i	-3.3%	2.9%	49.2*
O=C(Nc1cccc(NC(=O)c2ccc(Br)o2)n1)c1ccc(Br)o1	-5.6%	5.9	53.5%	3.0%	?	12.4
CCCOC(=O)Nc1nc(-c2ccc(C)cc2)c(C)s1	-15.8%	64.5*	16.7%	-3.7%	-15.5%	26.9*
CCN1CCN(c2ccc(NC(=O)c3cccc(F)c3)cc2Cl)CC1	-25.7%	97.2*	54.6%	-11.6%	-3.6%	18.3*
COc1cc(C)ccc1OCCCOc1c(Cl)cccc1Cl	-0.2%	60.4	0.131µM*	44.7%	52.9%	18.1*
O=C(NCCCN1CCC(Cc2ccccc2)CC1)C1CCN(S(=O)(=O)N2CCC3(CC2)OCCO3)CC1	-27.1%	127.5	-3.5%	?	-0.8%	34.6*
C/C(=N\NC(=O)c1ccc(NS(=O)(=O)c2cccs2)cc1)c1ccncc1	32.1%	12.0	21.8%[5.75 µM]	31.4%[5.75 µM]	11.6%	2.1
CCOc1ccc(C(=O)Nc2ccccc2N2CCN(C(=O)c3ccccc3)CC2)cc1[N+](=O)[O-]	?	-12.2	1.65µM*	1.31µM*	3.1%	-1.6
CCOC(=O)CCC(NC(=O)c1ccc(Nc2nc3ccccc3nc2C(=O)OCC)cc1)C(=O)OCC (stereo not drawn)	-5.6%	/	/	/	-1.6%	/
Cc1ccc(CNc2oc(C)nc2C#N)cc1	13.2%	-11.5	352.2%	0.5%	-28.2%	-2.0
C/C(=N\NC(=O)OC(C)(C)C)c1ccc(-n2ccnc2)cc1	12.7%	15.6	?	213.0%	9.1%	13.3
COc1cccc(-c2cc(C(=O)Nc3cc(C)n(Cc4ccc(Cl)cc4)n3)no2)c1	6.31µM*	-1.6	22.3%	10.4µM*	2.6%	-0.3
CC(OC(=O)CC1Sc2ccccc2NC1=O)C(=O)N(C)Cc1ccccc1 (stereo not drawn)	?	/	/	/	3.2%	/
CCc1ccc(S(=O)(=O)N2CCN(C(=O)c3cccnc3)CC2)cc1	5.7%	/	-15.7%	9.5%	-0.5%	-3.1
Cc1ccc(NC(=O)C(c2ccccc2)N2CCN(C(=O)c3ccco3)CC2)cc1Cl (stereo not drawn)	-0.5%	/	?	10.4µM*	-10.0%	/
COc1ccc(-c2c(C)oc3ccc(C)cc23)cc1	8.2%	-15.7	72.0%	2.4%	-1.9%	-4.1
CCOc1ccc(N(CC(=O)Nc2ccccc2OC)S(C)(=O)=O)cc1	2.1%	14.0	-4.4%	5.5%	-8.7%	9.2
CCc1ccccc1NC(=O)CCC(=O)N1CCN(C(C)=O)CC1	/	/	/	/	-4.1%	/
O=C(NNC1=C(C(=O)C(F)(F)F)CCC1)c1cccnc1	9.5%	50.4	18.2%	9.4%	111.7%	37.5*
CCN(CC)Cc1c(C(=O)N/N=C/c2cccs2)nnn1-c1nonc1N	9.6%	-5.1	27.5%	5.1%	-7.0%	-7.9
